Data from PubChem BioAssay (NCI).
This is part of a sample that, as a whole, favours compounds with a hit. Of some 83,000 tested, about 20% had one in any assay.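 Percent growth is the endpoint: 0 to 100 indicates growth inhibition (40 means 60% inhibition), 0 means no net growth, and negative values indicate cell death.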 The source made the active and inactive calls. Rule for the calls: active = growth percent below 10; inactive = the rest.

What was measured:
Assay in all cases: NCI-60 one-dose screen, 48 h (100 = growth as untreated, 0 = no growth, -100 = all killed)
[1] = system: HCT-15 colon; details: 10 µM unless noted
[2] = system: HT29 colon; details: 10 µM unless noted
[3] = system: SNB-75 CNS; details: 10 µM unless noted
[4] = system: SNB-19 CNS; details: 10 µM unless noted
[5] = system: U251 CNS; details: 10 µM unless noted
[6] = system: PC-3 prostate; details: 10 µM unless noted
[7] = system: SK-MEL-5 melanoma; details: 10 µM unless noted
[8] = system: UACC-62 melanoma; details: 10 µM unless noted
[9] = system: LOX IMVI melanoma; details: 10 µM unless noted
[10] = system: SK-MEL-28 melanoma; details: 10 µM unless noted
[11] = system: SK-MEL-2 melanoma; details: 10 µM unless noted
[12] = system: EKVX NSCLC; details: 10 µM unless noted
[13] = system: SN12C renal; details: 10 µM unless noted
[14] = system: TK-10 renal; details: 10 µM unless noted
[15] = system: ACHN renal; details: 10 µM unless noted
[16] = system: CAKI-1 renal; details: 10 µM
[17] = system: A498 renal; details: 10 µM unless noted
[18] = system: CCRF-CEM leukemia; details: 10 µM unless noted
[19] = system: MOLT-4 leukemia; details: 10 µM unless noted
[20] = system: UO-31 renal; details: 10 µM unless noted

Measured: growth

Cn1cnc([N+](=O)[O-])c1N1c2ccncc2Sc2ccncc21
inactive: [1] 99% | [2] 137% | [3] 233% | [4] 94.7% | [5] 88.7% | [6] 93.3% | [7] 91.7% | [8] 81% | [9] 78.5% | [10] 149% | [11] 94.2% | [12] 78.8% | [13] 113% | [14] 132% | [15] 75.8% | [16] 85.7% | [17] 93.1% | [18] 94.7% | [19] 91.6%

COc1ccc(/C=C/C(=O)/C=C(/C=C/c2ccc(OC)c(OC)c2OC)OB(F)F)c(OC)c1OC
inactive: [2] 13.9% | [3] 94.5% | [4] 57.1% | [6] 29.1% | [7] 36.8% | [10] 41% | [11] 76% | [12] 65.8% | [13] 20.6% | [20] 16.8% | [14] 35.6% | [17] 95.1%
active: [1] 9.58% | [5] 4.99% | [9] -5.79% | [15] -16.4% | [18] -2.62% | [19] 3.43%

CC(=O)N1N=C2N(Cc3ccccc3)C(=O)c3c(sc4c3CCCC4)N2C1c1cn(-c2ccccc2)nc1-c1ccc(Cl)cc1 (centres undefined)
inactive: [1] 96.9% | [2] 107% | [3] 99.3% | [4] 94.2% | [5] 87.2% | [6] 92.6% | [7] 102% | [8] 95.5% | [9] 92.9% | [10] 104% | [11] 98% | [12] 87.9% | [13] 103% | [14] 102% | [15] 96.6% | [16] 101% | [17] 103% | [18] 92.4% | [19] 86.3%

C=CC(=O)NC(=O)Nc1ccccc1Cl
inactive: [1] 67.9% | [2] 70.2% | [3] 83.8% | [4] 72.5% | [5] 81.7% | [6] 78.2% | [7] 96.6% | [9] 86.1% | [10] 109% | [11] 86% | [12] 94.7% | [13] 83.5% | [20] 59.8% | [14] 45.2% | [17] 109% | [18] 37.2% | [19] 39.6%

c1ccc([Se]CCCN2CCN(CCC[Se]c3ccccc3)CC2)cc1
active: [12] 1.25% | [16] -23.6%
inactive: [1] 90.9% | [2] 96.3% | [3] 100% | [4] 119% | [5] 101% | [6] 102% | [7] 101% | [8] 92.3% | [9] 91.6% | [10] 111% | [11] 121% | [13] 104% | [14] 129% | [15] 100% | [17] 116% | [18] 105% | [19] 127%

O=C(Nc1ccc(-n2ccc3c(NC(=O)c4ccccc4)nccc32)cc1)Nc1ccc(Cl)c(Cl)c1
active: [1] -50.8% | [2] -42.8% | [3] -7.26% | [4] -40.2% | [5] -79.6% | [7] -97.9% | [9] -72.4% | [11] -42.4% | [20] -61.4% | [15] 2.67% | [16] -57.7% | [18] -34.6% | [19] 9.08%
inactive: [6] 23.9% | [10] 18.2% | [12] 39.5% | [13] 10.7% | [17] 68.2%

COc1ccc(-c2coc3c(CO)c(O)ccc3c2=O)cc1
active: [5] -58.9% | [6] -27.7% | [9] -27.9%
inactive: [1] 43.2% | [2] 85.8% | [3] 115% | [4] 72.5% | [7] 58.7% | [10] 88.8% | [11] 19.2% | [12] 72.1% | [13] 10.1% | [20] 24.3% | [14] 75.2% | [15] 20.8% | [17] 68.6% | [18] 45.2% | [19] 91.3%

COc1ccc(-c2nnc(SCC(=O)N3CCN(c4cc5c(cc4F)c(=O)c(C(=O)O)cn5C4CC4)CC3)o2)cc1OC
inactive: [1] 93.6% | [2] 94.6% | [3] 98.4% | [4] 97.4% | [5] 98.4% | [6] 59.2% | [7] 99.7% | [9] 81.6% | [10] 95.2% | [11] 103% | [12] 102% | [13] 97.6% | [20] 93.7% | [15] 102% | [16] 97.1% | [17] 96.7% | [18] 82.6% | [19] 77.4%

CC(Cc1cccc(C(F)(F)F)c1)NCCOC(=O)c1ccccc1 (centres undefined)
inactive: [1] 105% | [2] 115% | [3] 99.5% | [4] 100% | [5] 104% | [6] 103% | [7] 89.5% | [9] 96.3% | [10] 107% | [11] 113% | [12] 84.6% | [13] 99.8% | [20] 85.4% | [14] 129% | [16] 87.4% | [17] 107% | [18] 105% | [19] 96.1%

Nc1ncc(-c2ccc3ncnc(Nc4ccc(F)c(Cl)c4)c3c2)cn1
inactive: [1] 45.9% | [2] 32.8% | [4] 90.5% | [6] 64.5% | [7] 95.8% | [8] 103% | [9] 35.6% | [10] 102% | [11] 95% | [12] 40.8% | [13] 37.4% | [20] 12% | [17] 23% | [18] 61.4% | [19] 80.4%
active: [3] -12.6% | [5] -14.8%

COc1ccccc1P(c1ccccc1OC)c1ccccc1OC
inactive: [1] 104% | [2] 92.2% | [3] 98% | [4] 75.7% | [5] 95.7% | [6] 80% | [7] 88.6% | [9] 85.4% | [10] 117% | [11] 99.1% | [12] 91% | [13] 113% | [20] 86.1% | [15] 98.3% | [16] 86.2% | [17] 79.4% | [18] 130% | [19] 105%

COc1ccc2c(c1)nnc1c3cccnc3[nH]c21
active: [2] -27.1% | [3] -14.2% | [5] -4.49% | [9] -30.8% | [11] -13.2% | [13] -22.2% | [20] -74.1% | [18] -0.9% | [19] -21.6%
inactive: [1] 12.2% | [4] 11.5% | [6] 29.3% | [7] 46.2% | [10] 31.9% | [12] 34.2% | [14] 11.8% | [17] 40.3%

O=C(NCCNc1nccc(-c2c(-c3cccc(O)c3)nc3sccn23)n1)c1ccccc1O
inactive: [1] 54.5% | [2] 49.2% | [3] 40.6% | [4] 90.2% | [5] 61.6% | [6] 51.1% | [7] 22.7% | [9] 33.5% | [10] 41.4% | [11] 13.9% | [12] 66.8% | [13] 48% | [20] 34.6% | [15] 46.1% | [16] 24.3% | [17] 104% | [18] 18.9% | [19] 46.2%

O=C(/C=C/c1ccco1)c1cccc(Nc2nc(Nc3ccccc3)nc(Nc3ccccc3)n2)c1
inactive: [1] 72% | [2] 79.1% | [3] 60.2% | [4] 92.4% | [5] 77.1% | [6] 66.4% | [7] 81.2% | [8] 80.3% | [9] 83.5% | [10] 95% | [11] 83.9% | [12] 77.8% | [13] 98.6% | [14] 141% | [15] 95.5% | [16] 92.8% | [18] 56.4% | [19] 61.7%

CC(C)CCC[C@@H](C)[C@H]1CC[C@H]2[C@@H]3CC=C4N(c5ccccc5)C(=O)CC[C@]4(C)[C@H]3CC[C@]12C
inactive: [1] 96.4% | [2] 90.3% | [3] 93.6% | [4] 109% | [5] 101% | [6] 80.4% | [7] 99.1% | [9] 98% | [10] 106% | [11] 101% | [12] 96.7% | [13] 86.2% | [20] 91.7% | [14] 97.4% | [15] 105% | [18] 92.2% | [19] 79.9%

COc1ccc(/C=C2/C(=O)Nc3cc(Cl)c(-c4csc(N)n4)cc32)cc1
inactive: [1] 39.9% | [2] 27.9% | [3] 37.5% | [4] 45.5% | [5] 46.3% | [6] 50.3% | [7] 19.1% | [9] 48.6% | [10] 70.1% | [11] 35% | [12] 46.5% | [13] 59.6% | [20] 55.6% | [14] 84.4% | [17] 25.1% | [18] 31.7% | [19] 28.2%

Cn1c(I)c(C#C[Si](C)(C)C)c(=O)[nH]c1=O
inactive: [3] 75.2% | [4] 100% | [5] 51.5% | [7] 98.3% | [8] 11.8% | [11] 60.7% | [12] 86.5% | [13] 32.8% | [14] 82.3%
active: [1] -37.6% | [2] -60% | [6] 4.88% | [9] -69.9% | [10] -82% | [15] -28.4% | [16] -79% | [18] -61.6% | [19] -59.7%
